Inconclusive results are not listed. Entries that show only a call come without a potency. The source made the active and inactive calls. Unless noted, the call rests on the fitted dose curve.
Experiments:
[1] = biological target: Atrial natriuretic peptide receptor 1 (Homo sapiens) (UniProt P16066); assay: Natriuretic polypeptide receptor (hNpr1) antagonism - Pilot screen (AID 1347049);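 further: agonist-evoked cGMP luminescence read 20 min after hNppA addition; series mostly up to about 58 µM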
Procedure, shortened: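 cGMP-sensor HEK293/hNpr1 cells, 1500/well, plated overnight at 37C. 2% GloSensor reagent, 2 h RT. Compound (23 nL pin transfer) 30 min RT, baseline luminescence pre-read. 0.1 nM hNppA, 20 min RT, post-read.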

[2] = biological target: Atrial natriuretic peptide receptor 2 (Homo sapiens) (UniProt P20594); assay: Natriuretic polypeptide receptor (hNpr2) antagonism - Pilot subtype selectivity assay (AID 1347050)
Atrial natriuretic peptide receptor 2 (Homo sapiens), sequence (P20594 whole entry, looked up): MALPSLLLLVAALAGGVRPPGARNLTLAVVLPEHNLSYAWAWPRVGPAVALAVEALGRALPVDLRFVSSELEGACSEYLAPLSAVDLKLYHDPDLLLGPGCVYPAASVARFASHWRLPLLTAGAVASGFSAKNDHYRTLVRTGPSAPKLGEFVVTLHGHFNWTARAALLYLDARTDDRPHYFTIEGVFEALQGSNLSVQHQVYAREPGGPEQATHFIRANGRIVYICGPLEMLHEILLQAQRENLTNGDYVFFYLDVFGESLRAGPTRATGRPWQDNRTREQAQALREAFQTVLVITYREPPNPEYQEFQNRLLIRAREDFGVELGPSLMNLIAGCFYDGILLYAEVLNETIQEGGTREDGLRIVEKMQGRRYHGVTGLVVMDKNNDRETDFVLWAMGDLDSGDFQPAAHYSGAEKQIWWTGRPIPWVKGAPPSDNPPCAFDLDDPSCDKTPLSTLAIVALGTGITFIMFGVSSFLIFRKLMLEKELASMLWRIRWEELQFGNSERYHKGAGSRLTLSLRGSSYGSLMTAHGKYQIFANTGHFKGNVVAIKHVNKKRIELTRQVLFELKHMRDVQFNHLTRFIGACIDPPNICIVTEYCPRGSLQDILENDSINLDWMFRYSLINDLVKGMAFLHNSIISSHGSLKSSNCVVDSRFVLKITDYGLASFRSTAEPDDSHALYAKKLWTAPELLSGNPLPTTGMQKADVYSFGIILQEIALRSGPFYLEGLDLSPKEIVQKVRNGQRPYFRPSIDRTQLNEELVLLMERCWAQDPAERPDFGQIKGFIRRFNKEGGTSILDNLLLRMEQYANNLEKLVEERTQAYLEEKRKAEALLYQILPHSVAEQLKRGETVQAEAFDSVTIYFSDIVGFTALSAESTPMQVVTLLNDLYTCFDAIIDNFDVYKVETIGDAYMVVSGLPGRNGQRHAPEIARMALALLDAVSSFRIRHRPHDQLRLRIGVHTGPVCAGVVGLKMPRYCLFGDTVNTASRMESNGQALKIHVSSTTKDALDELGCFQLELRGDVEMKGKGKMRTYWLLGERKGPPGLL
Procedure, shortened: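 Luminescence from a genetically encoded cGMP luciferase biosensor in hNpr2-expressing HEK293 cells is read before and 20 min after adding 1 nM hNppC. Test compounds, in interplate 1:5 titrations, are added 30-50 min ahead of the agonist.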

[3] = NS1 protein of Zika virus - qHTS assay to identify small molecule inhibitors in human HEK 293 cells (AID 1347053; active means well fitted inhibition curve with a large enough effect; further: series mostly up to about 46 µM; nearly all actives have a fitted effect of over 55% in size)
Procedure, shortened: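 TR-FRET signal from two anti-ZIKV NS1 antibodies quantified NS1 in HEK 293 cells 24 h after MR766 infection at MOI = 0.5; compounds were added 1 h before virus. Uninfected cells and infected cells defined the NS1 normalization range.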

[4] = biological target: T1, Tyrosine-protein phosphatase non-receptor type substrate 1 (Homo sapiens) + Leukocyte surface antigen CD47 (Homo sapiens) (UniProt P78324+Q08722); assay: CD47-SIRPalpha protein protein interaction - LANCE assay qHTS validation (AID 1347057; active means well fitted curve in the direction sought with a large enough effect in the signal ratio, with a control signal flat, not every such curve was filed as active; the % refers to the signal ratio; further: potency means the concentration at half of the fitted maximal effect)
T1 sequence (P78324 whole entry, looked up, the tested form may be a part): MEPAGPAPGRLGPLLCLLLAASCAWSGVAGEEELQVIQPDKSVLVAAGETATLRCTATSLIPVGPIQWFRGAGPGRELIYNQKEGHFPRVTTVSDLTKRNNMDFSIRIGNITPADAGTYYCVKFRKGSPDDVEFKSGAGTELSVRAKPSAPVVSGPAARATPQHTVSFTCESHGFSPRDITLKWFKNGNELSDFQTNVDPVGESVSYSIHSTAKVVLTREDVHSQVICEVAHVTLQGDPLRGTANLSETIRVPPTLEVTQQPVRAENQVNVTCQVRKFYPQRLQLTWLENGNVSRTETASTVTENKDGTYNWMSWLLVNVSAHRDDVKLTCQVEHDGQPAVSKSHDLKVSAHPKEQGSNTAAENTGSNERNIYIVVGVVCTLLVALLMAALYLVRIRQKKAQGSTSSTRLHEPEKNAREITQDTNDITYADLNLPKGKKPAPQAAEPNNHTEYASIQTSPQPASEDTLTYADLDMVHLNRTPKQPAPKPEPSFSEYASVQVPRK
T1 sequence (Q08722 whole entry, looked up, the tested form may be a part): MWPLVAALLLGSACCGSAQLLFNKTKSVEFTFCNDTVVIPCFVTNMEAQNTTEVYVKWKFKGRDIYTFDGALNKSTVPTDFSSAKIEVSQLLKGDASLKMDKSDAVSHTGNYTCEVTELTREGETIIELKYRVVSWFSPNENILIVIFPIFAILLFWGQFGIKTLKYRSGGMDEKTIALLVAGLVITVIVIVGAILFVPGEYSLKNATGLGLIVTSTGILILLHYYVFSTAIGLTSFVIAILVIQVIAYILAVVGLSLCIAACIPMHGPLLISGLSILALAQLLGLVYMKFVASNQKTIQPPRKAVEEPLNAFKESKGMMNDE
Procedure, shortened: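 Inhibition of soluble CD47/SIRPalpha ectodomain association by titrated compounds, measured as 665/615 nm time-resolved FRET ratio after sequential 30 min room-temperature incubations.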

[5] = biological target: T1, Tyrosine-protein phosphatase non-receptor type substrate 1 (Homo sapiens) + Leukocyte surface antigen CD47 (Homo sapiens); assay: CD47-SIRPalpha protein protein interaction - HTRF assay qHTS validation (AID 1347058; active means well fitted curve in the direction sought with a large enough effect in the signal ratio, not every such curve was filed as active; the % refers to the signal ratio; further: series mostly up to about 38 µM)
Procedure, shortened: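 Soluble extracellular domains (6His-CD47, Avi-tag-biotinylated SIRPalpha) in PBS pH 7.4 with 0.05% IGEPAL CA-630. Compounds were preincubated 30 min at RT with CD47 and anti-His-Eu, then SIRPalpha and SAV-XL665 were added. TR-FRET 665/615 ratio.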

[6] = Natriuretic polypeptide receptor (hNpr1) antagonism - Pilot counterscreen GloSensor control cell line (AID 1347045); further: series mostly up to about 38 µM
Procedure, shortened: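 The SNP-driven cGMP luminescence signal (50 uM, 20 min, room temperature) was measured in GloSensor HEK293 control cells. Compounds were tested as a LOPAC titration series and preincubated for 30-50 min.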

Atrial natriuretic peptide receptor 1 (Homo sapiens), sequence (P16066 whole entry, looked up): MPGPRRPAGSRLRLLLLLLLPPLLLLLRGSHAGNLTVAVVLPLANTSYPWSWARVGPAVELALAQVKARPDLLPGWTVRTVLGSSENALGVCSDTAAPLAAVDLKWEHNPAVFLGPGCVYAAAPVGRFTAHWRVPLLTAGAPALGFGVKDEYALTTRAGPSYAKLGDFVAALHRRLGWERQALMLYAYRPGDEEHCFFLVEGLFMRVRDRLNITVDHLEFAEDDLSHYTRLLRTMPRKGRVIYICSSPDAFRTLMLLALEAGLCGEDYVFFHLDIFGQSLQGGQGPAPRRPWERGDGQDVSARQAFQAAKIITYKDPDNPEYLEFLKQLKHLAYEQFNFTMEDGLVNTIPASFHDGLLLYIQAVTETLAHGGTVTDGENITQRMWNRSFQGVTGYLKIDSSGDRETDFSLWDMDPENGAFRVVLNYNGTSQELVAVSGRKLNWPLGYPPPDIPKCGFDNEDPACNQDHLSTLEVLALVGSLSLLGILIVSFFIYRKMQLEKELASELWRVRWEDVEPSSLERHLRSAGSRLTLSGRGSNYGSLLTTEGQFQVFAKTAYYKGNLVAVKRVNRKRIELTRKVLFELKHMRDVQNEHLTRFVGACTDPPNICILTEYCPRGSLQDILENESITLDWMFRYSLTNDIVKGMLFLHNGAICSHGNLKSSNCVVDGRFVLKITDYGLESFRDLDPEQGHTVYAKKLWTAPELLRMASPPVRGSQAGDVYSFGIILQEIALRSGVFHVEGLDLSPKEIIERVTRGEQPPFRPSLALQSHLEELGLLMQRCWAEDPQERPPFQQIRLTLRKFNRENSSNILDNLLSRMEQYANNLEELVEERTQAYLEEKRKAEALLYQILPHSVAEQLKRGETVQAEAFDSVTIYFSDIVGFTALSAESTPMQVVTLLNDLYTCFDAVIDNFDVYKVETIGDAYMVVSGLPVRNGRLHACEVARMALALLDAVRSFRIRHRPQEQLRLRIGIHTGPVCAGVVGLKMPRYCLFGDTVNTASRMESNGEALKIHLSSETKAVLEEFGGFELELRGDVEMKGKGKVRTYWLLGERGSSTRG

SMILES | Potency [1] | Potency [2] | outcome [3] | Potency [4] | outcome [5] | Potency [6]
CN(N=O)c1ccc(O)c(O)c1 | inactive | inactive | inactive | 18.5 µM (active) | – | –
Nc1ccc(CCN2CCN(c3cccc(C(F)(F)F)c3)CC2)cc1 | inactive | inactive | inactive | inactive | inactive | –
COC(=O)N1CCN(C(=O)Cc2ccc(Cl)c(Cl)c2)C(CN2CCCC2)C1 (centres undefined) | inactive | inactive | inactive | inactive | – | –
O=C1C=CC(=O)C=C1 | inactive | inactive | inactive | inactive | inactive | –
CN1CC[C@@]2(C)c3cc(O)ccc3N(C)C12 (some centres undefined) | inactive | inactive | inactive | inactive | – | –
CN(C(=O)Cc1ccc(Cl)c(Cl)c1)C(CN1CCCC1)c1cccc(OCC(=O)O)c1 (centres undefined) | inactive | inactive | inactive | inactive | inactive | –
C[C@H]1C2Cc3ccc(O)cc3[C@@]1(C)CCN2CC1CC1 | – | – | inactive | inactive | – | –
C[N+]1(C)CCc2cc3c(cc2[C@H]1[C@@H]1OC(=O)c2c1ccc1c2OCO1)OCO3 | inactive | inactive | inactive | inactive | – | –
O=c1ccc2[nH]cc(C3=CCNCC3)c2[nH]1 | – | – | inactive | inactive | – | –
CN(N=O)c1cc(O)ccc1O | inactive | – | inactive | inactive | – | –
NC(C(=O)O)c1cc(=O)[nH]o1 (centres undefined) | inactive | inactive | inactive | inactive | – | –
C=CCN1C[C@@H](C)N([C@H](c2ccc(C(=O)N(CC)CC)cc2)c2cccc(OC)c2)C[C@@H]1C | inactive | inactive | – | inactive | – | –
N#C/C(=C/c1ccc(O)c(O)c1)C(N)=S | inactive | inactive | inactive | – | – | –
CCCn1c(=O)c2[nH]c(C3CCCC3)nc2n(CCCOC(=O)c2ccc(S(=O)(=O)F)cc2)c1=O | – | inactive | inactive | inactive | inactive | inactive
CCCCCCC(C)(C)c1ccc([C@@H]2C[C@H](O)CC[C@H]2CCCO)c(O)c1 | inactive | inactive | – | – | – | –
O=C1/C(=C/c2ccccc2)C[C@@]2(O)[C@H]3Cc4ccc(O)c5c4[C@@]2(CCN3CC2CC2)[C@H]1O5 | – | – | – | inactive | – | –
N[C@@H](Cn1oc(=O)[nH]c1=O)C(=O)O | inactive | inactive | inactive | inactive | – | –
C=CCN1CCc2cccc3c2[C@H]1Cc1ccc(O)c(O)c1-3 | inactive | inactive | – | – | – | –
C[C@]12Cc3cn4c(nc3C=C1CCC1C2CC[C@@]2(C)[C@H]1CC[C@@]2(O)C#N)nc1ccccc14 (some centres undefined) | – | – | inactive | inactive | – | –

— PubChem BioAssay (NCATS)
